Source: PubChem BioAssay
RORg inh: qHTS for inhibitors of ROR gamma transcriptional activity; Potency, µM (top dose mostly 53.6 µM), for the others: at the top dose activity change, negative = inhibition, actives largely listed as inhibitors; Nuclear receptor ROR-gamma (Mus musculus), P51450; Drosophila S2 Gal4-RORgamma UAS-luciferase reporter, 20 h; 5.4% of 310,000 active; further: potency means the concentration at half of the fitted maximal effect; on the % scale 0 is the no-effect control and ±100 the full control effect; nearly all actives have a fitted effect of over 60% in size
Target sequence (P51450 whole entry, looked up, the tested form may be a part): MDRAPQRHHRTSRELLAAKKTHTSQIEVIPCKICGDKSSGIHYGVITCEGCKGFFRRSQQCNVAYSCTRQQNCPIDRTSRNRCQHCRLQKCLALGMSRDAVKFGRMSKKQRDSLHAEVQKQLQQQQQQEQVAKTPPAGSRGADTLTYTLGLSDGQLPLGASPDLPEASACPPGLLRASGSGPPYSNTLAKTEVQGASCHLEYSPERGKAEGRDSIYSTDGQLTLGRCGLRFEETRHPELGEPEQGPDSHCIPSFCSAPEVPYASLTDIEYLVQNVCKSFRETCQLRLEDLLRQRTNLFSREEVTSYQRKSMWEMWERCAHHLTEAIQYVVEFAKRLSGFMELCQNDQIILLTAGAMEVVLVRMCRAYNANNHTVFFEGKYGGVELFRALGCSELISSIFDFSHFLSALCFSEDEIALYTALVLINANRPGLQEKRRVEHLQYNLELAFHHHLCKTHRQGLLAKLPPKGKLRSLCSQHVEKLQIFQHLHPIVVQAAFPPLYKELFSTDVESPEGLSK
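Read-out: Photinus luciferase luminescence; inhibitors lower reporter signal. Insect Schneider cells with Gal4-ROR gamma fusion under metallothionein promoter, UAS reporter; 700 uM final copper sulfate induction, 20 hr, ambient temperature.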
SW480 rereplic: A quantitative high throughput screen for small molecules that induce DNA re-replication in SW480 colon adenocarcinoma cells; SW480 DNA re-replication, Hoechst DNA content imaging, 48 h; Potency, µM (doses to about 46.1 µM), for the others: top-dose re-replication activation, most hits filed as activators; 1.8% of 340,000 active; further: potency means the concentration at half of the fitted maximal effect; % of control where 0% means no effect; nearly all actives have a fitted effect of over 55% in size
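Cells (250 per well) received 23 nL compound or DMSO by pin tool and were kept 48 hr at 37 C, 5% CO2. Nuclei were then stained with Hoechst for 40 min and scanned for DNA content.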
MCF10A rerep: A quantitative high throughput screen for small molecules that induce DNA re-replication in MCF 10a normal breast cells; MCF 10A DNA re-replication, Hoechst nuclear intensity, 48 h; AID 624296, 2012; 2.9% of 350,000 active; Potency, µM (series often up to 46.1 µM), for inactives: at the highest dose activity, positive = re-replication, most hits filed as activators; further: potency means the concentration at half of the fitted maximal effect; % of control where 0% means no effect; nearly all actives have a fitted effect of over 50% in size
Gal4-VP16 FLuc: VP16 counterscreen qHTS for inhibitors of ROR gamma transcriptional activity; Drosophila S2 Gal4-VP16 UAS-luciferase, luminescence, 20 h; Potency, µM (doses to about 53.6 µM), for the others: top-dose activity, negative = inhibition, most hits filed as inhibitors; 3.5% of 310,000 active; AID 2546, 2010;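 further: Gal4-VP16 expression switched on by copper sulfate through the metallothionein promoter; potency means the concentration at half of the fitted maximal effect; on the % scale 0 is the no-effect control and ±100 the full control effect; nearly all actives have a fitted effect of over 50% in size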
IL1B secr inh: qHTS for Inhibitors of Inflammasome Signaling: IL-1-beta AlphaLISA Primary Screen. THP-1 LPS/ATP IL-1B secretion, AlphaLISA, 16 h; stronger effect = lower value. AID 743279, 2014. activity change, % at 57.5 µM. 4.7% of 360,000 active; in the data active means activity change below about -50%; inconclusive means mostly about -30% to -49%; further: on the % scale 0 is the no-effect control and ±100 the full control effect
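Secreted IL-1B measured by AlphaLISA bead assay after 16 h compound exposure of THP-1 cells; compounds (final up to 57.5 uM) added 1 h before LPS (250 ng/mL) and ATP (1.25 mM) stimulation; lower signal means less secretion.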
Numbers without * were called inactive; ? = inconclusive; nt = no result shown; ! = not active in a repeat; [ ] = another dose, or the depositor's remark. In the library only some 11% were active in any assay of this set; here they are far more common. Unless noted, the call rests on the fitted dose curve; in most records, active means well fitted curve in the direction sought with a large enough effect; inconclusive means small, poorly fitted or top-dose-only effect, or another doubt; inactive means no such curve, though single readings can be large; an effect the other way counts as inactive or inconclusive.

SMILES	RORg inh	SW480 rereplic	MCF10A rerep	Gal4-VP16 FLuc	IL1B secr inh
Cn1cc(C(=O)c2ccc(Cl)cc2Cl)cc1C(=O)O	16%	0%	-2%	2%	-3
CCOC(=O)C(NC(=O)c1ccccc1Cl)(Nc1ccc(C)c(C)c1)C(F)(F)F (stereo not given)	-13%	4.1µM*	-68%	-6%	-25
COc1ccc(NC(=O)C(c2ccccc2F)n2c(=O)c(-c3cc4ccccc4[nH]3)nc3ccccc32)cc1 (stereo not given)	nt	nt	nt	nt	-10
COC(=O)C1=C(C(=O)OC)SC2(S1)C(C(=O)OC)=C(C(=O)OC)SC1=C2c2cc(C)ccc2NC1(C)C	4.5µM*	3%	2%	?	-21
COc1cccc(/C=N/NC(=O)c2ccc(=O)n(C)c2)c1O	0.63µM*	14%	?	3.2µM*	143
O=S(=O)(NCC1(N2CCOCC2)CCCCC1)c1ccc(F)c(F)c1F	nt	-4%	2%	nt	2
O=[N+]([O-])c1c(Nc2ccccc2O)cc(Cl)c2nonc12	3.5µM*	-5%	-3%	2.8µM*	-102*
CCSc1ncc(Cl)c(C(=O)Nc2ccc(S(N)(=O)=O)cc2)n1	11%	20%	0%	7%	-59*
CCOC(=O)N/N=C1/C[C@@H](O)[C@@H](O)[C@@H]2[C@@H]3C(=O)N(CC)C(=O)[C@H]3CC[C@@H]12	3%[10 µM]	nt	nt	0%[10 µM]	nt
Cc1ccc(CN2C(=O)[C@@H]3Cc4c([nH]c5ccccc45)C(C)(C)N3C2=O)cc1	nt	-10%	?	nt	nt
Cc1cc(SCC(=O)c2ccccc2)n2nc(C)nc2n1	14µM*	?	0%	7.1µM*	-30
COC(=O)[C@@]1(Cc2ccccc2)[C@H]2c3cc(C(=O)N(C)C)n(Cc4c(CO)[nH]cc(C)c4=O)c3C[C@H]2CN1C(=O)c1ccccc1	38%	nt	nt	-12%	nt
N=c1n(Cc2ccccc2)c2ccccc2n1CC(O)COc1ccccc1 (stereo not given)	5%	?	26µM*	-21%	-88*
Cc1ccc(-c2cnc3cc(C)nn3c2)cc1	11µM*	-4%	2%	13µM*	-15
COc1ccc(COC2OC[C@]3(C)[C@H]4C5=C(CN3C(=O)OC(C)(C)C)[C@H](C)C(CO)C(CO)C5CC[C@@H]24)cc1 (stereo not given in full)	4%	nt	nt	-11%	nt
COc1ccc(/C=C2\SC(N3CCCCC3)=NC2=O)cc1OC	-5%	-7%	15%	-13%	-28
CCOc1ccccc1N(CC(=O)NCC1CCCO1)C(=O)CCC(=O)Nc1ccccn1 (stereo not given)	35µM*	-4%	4%	-18%	-1
CCN(CC)CCNC(=O)c1cc2c(=O)n(C)c3ccccc3c2n1C	1%	4%	?	?	?
Oc1ccc(CCNc2c3ccccc3nc3ccccc23)cc1O	-30%	?	?	-9%	-99*
Cc1ccc(C(=O)COC(=O)COc2ccccc2[N+](=O)[O-])s1	nt	-4%	-6%	nt	11
CCOC(=O)/C(=C\c1cccc(O)c1)c1nc2sc(C)c(C)c2c(=O)[nH]1	39%	?	2.3µM*	2%	-102*
COc1ccc(CNC(=O)C2CCN(C(=O)c3csc(Nc4ccc(C)cc4)n3)CC2)cc1	41%	-4%	14%	9%	-53*
COC1OC2COC(c3ccccc3)OC2C(OC(C)=O)C1OC(C)=O (stereo not given)	nt	-1%	-1%	nt	19
O=C(O)c1c(Sc2ccccc2)c2cc(Cl)ccc2n1Cc1ccc(Cl)cc1	19%	nt	nt	-23%	nt
CCOc1ccc(OCC)c(NC(=O)CSc2nc3ccccc3c(=O)n2C)c1	-15%	2%	9%	20µM*	20
O=C(NC(=S)N1CCCCC1c1cccnc1)c1ccc(Br)cc1 (stereo not given)	0.5µM*	14%	7%	1.3µM*	-7
O=C(NNC(=O)c1ccc([N+](=O)[O-])cc1C(=O)O)c1ccncc1	-9%	0%	-16%	7%	42
